A short description of experiment [1]: ATG_CRE_CIS: Attagene CIS-FACTORIAL HepG2 Assay for human cAMP Responsive Element (CRE) binding protein 3 (AID 2282926). To be noted: HepG2 CRE cis-reporter, Attagene multiplexed mRNA; actives raise or lower the signal. In short, it runs like this:
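Liver-derived HepG2, transfected with a CRE-containing reporter panel, exposed 24 h; transcript levels sized and quantified by capillary electrophoresis of labelled amplicons; signal changes either way referenced to vehicle.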

Experiment [2] deals with CCAAT/enhancer-binding protein beta (Homo sapiens) (UniProt P17676). Kind of experiment: ATG_C_EBP_CIS: Attagene CIS-FACTORIAL HepG2 Assay for human CCAAT/Enhancer Binding Protein (C/EBP) beta (AID 2282927). As to conditions: HepG2 Attagene cis-factorial transcription factor reporter; actives raise or lower the signal. Put shortly: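 Changes in reporter mRNA, rather than exogenous chimeric receptor activity, reflect native C/EBP signalling in transfected HepG2 cells dosed for 24 h; transcripts are detected by RT-PCR and capillary electrophoresis.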

Experiment [3] in a line: ATG_CMV_CIS: Attagene CIS-FACTORIAL HepG2 Assay for human CMV (Internal Marker) (AID 2282928).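 Also: endpoint acts as a background internal control marker rather than a target.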 As to conditions: HepG2 CMV promoter reporter, transcription factor profiling; actives raise or lower the signal. In short, it runs like this:
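Readout: fluorescent reporter cDNA fragments separated by capillary electrophoresis after RT-PCR and HpaI cut. Cells: HepG2 carrying transfected cis-promoter reporter constructs, dosed 24 h. Endpoint serves as background internal-marker control, fit bidirectionally versus DMSO.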

Experiment [4] in a line: ATG_DR4_LXR_CIS: Attagene CIS-FACTORIAL HepG2 Assay for human Liver X Receptor (LXR), DR4 submotif (AID 2282929). As to conditions: HepG2 Attagene DR4 cis-reporter, mRNA transcription; actives raise or lower the signal. In short, it runs like this: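 Readout: reporter transcript fluorescence after RT-PCR and capillary electrophoresis, fitted bidirectionally against DMSO controls. Human HepG2 liver cells carried transiently transfected multiplexed reporter constructs; endogenous transcription factor activity measured 24 h post-dosing.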

A short description of experiment [5]: ATG_AP_1_CIS: Attagene CIS-FACTORIAL HepG2 Assay for human Activator Protein 1 (AP-1) (AID 2282931). As to conditions: HepG2 Attagene cis-factorial AP-1 reporter mRNA; actives raise or lower the signal. Put shortly:
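Reporter transcripts were measured 24 h after dosing by RT-PCR and capillary electrophoresis of fluorescent fragments. Cells: HepG2 carrying transfected cis-regulated reporter constructs reading endogenous factor activity. Gain or loss fitted against DMSO.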

The nature of experiment [6]: ATG_AP_2_CIS: Attagene CIS-FACTORIAL HepG2 Assay for human Activator Protein 2 (AP-2) (AID 2282932). As to conditions: HepG2 AP-2 cis-reporter, Attagene transcription factor profiling; actives raise or lower the signal. Put shortly: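 Endogenous transcription factor activity is reported through transfected multiplex reporter constructs in HepG2, after 24 h of compound exposure. Transcripts were quantified by RT-PCR and capillary electrophoresis of fluorescent fragments. Bidirectional fit against DMSO.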

A short description of experiment [7]: ATG_BRE_CIS: Attagene CIS-FACTORIAL HepG2 Assay for human Bone Morphogenetic Protein (BMP) Response Element (BRE) (AID 2282933). To be noted: HepG2 BMP response element reporter, Attagene transcription factor profiling; actives raise or lower the signal. In short, it runs like this:
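Endogenous transcription factor activity at a BMP response element was monitored in transfected HepG2 cells 24 h after dosing. Fluorescent RT-PCR products were resolved by capillary electrophoresis, and activity was fitted in both directions versus DMSO.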

In experiment [8] the target is Retinoic acid receptor alpha (Homo sapiens) (UniProt P10276). Kind of experiment: ATG_DR5_RAR_CIS: Attagene CIS-FACTORIAL HepG2 Assay for human Retinoic Acid Receptor Alpha (RARE), DR5 submotif (AID 2282934).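 As to AC50: reporter responds to endogenous RAR alpha beta and gamma in HepG2 not RARA alone.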 To be noted: HepG2 Attagene cis-factorial RARE DR5 reporter, mRNA; actives raise or lower the signal. Put shortly:
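HepG2, transient cis-reporter transfection, 24 h exposure. mRNA readout: RT-PCR, FAM label, HpaI cut, capillary electrophoresis. DMSO baseline, gain/loss fitting.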

Experiment [9] deals with Transcription factor E2F1 (Homo sapiens) (UniProt Q01094). Nature of the experiment: ATG_E2F_CIS: Attagene CIS-FACTORIAL HepG2 Assay for human E2F Transcription Factor 1 (AID 2282935). To be noted: HepG2 Attagene cis-reporter, E2F reporter RNA transcripts; actives raise or lower the signal. In short, it runs like this:
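Gain or loss of reporter transcript, fitted against DMSO, reflects E2F1-driven transcription. Transiently transfected HepG2 dosed 24 h before RNA isolation. Quantified by fluorescent RT-PCR products separated by capillary electrophoresis.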

Experiment [10] concerns the target Aryl hydrocarbon receptor (Homo sapiens) (UniProt P35869). Nature of the experiment: ATG_Ahr_CIS: Attagene CIS-FACTORIAL HepG2 Assay for human Aryl Hydrocarbon Receptor (Ahr) (AID 2282930). As to conditions: HepG2 AhR cis-factorial reporter transcription; actives raise or lower the signal. Put shortly:
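HepG2, transient MRTU (cis) transfection, 24 h exposure. RNA → cDNA → PCR → 6-FAM primer extension → HpaI 2 h 37 C → CE. Fit: bidirectional, DMSO baseline.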

Consider 18 molecules from PubChem BioAssay (EPA / NIEHS).

Molecules are shown by their SMILES. Active and inactive are the calls of the source. The calls were made as follows: active = hit-call score of the fitted dose curve at least 0.9, where 1 is the maximum; inactive = score below 0.9.

One may read the AC50 as the midpoint of the concentration-response curve, whichever way the signal moves.

Chain of Transcription factor E2F1 (Homo sapiens) (Q01094 whole entry, looked up): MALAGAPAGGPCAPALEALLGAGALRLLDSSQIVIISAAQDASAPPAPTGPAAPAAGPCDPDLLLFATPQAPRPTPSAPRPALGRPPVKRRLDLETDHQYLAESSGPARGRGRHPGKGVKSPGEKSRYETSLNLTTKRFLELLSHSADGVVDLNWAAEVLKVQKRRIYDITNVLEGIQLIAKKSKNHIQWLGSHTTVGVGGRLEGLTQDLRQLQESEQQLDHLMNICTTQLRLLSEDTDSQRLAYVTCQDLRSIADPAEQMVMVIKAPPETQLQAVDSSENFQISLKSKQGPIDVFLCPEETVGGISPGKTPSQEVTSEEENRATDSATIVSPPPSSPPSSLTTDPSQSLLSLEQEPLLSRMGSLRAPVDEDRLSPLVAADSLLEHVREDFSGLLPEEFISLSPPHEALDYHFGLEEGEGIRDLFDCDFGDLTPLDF
Chain of Retinoic acid receptor alpha (Homo sapiens) (P10276 whole entry, looked up): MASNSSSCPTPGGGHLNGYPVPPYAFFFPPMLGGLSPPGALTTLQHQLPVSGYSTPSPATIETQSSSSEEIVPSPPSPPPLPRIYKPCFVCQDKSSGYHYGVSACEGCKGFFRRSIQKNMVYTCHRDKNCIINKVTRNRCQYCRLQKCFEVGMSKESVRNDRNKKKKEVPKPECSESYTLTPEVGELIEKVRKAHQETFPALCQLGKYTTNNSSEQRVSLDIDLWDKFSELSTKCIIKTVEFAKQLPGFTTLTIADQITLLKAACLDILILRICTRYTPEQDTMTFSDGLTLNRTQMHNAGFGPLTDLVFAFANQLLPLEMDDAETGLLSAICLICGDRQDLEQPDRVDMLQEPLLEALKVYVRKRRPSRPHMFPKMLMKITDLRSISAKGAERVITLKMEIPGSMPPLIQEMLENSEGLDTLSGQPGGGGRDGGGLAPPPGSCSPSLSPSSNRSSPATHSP
Chain of CCAAT/enhancer-binding protein beta (Homo sapiens) (P17676 whole entry, looked up): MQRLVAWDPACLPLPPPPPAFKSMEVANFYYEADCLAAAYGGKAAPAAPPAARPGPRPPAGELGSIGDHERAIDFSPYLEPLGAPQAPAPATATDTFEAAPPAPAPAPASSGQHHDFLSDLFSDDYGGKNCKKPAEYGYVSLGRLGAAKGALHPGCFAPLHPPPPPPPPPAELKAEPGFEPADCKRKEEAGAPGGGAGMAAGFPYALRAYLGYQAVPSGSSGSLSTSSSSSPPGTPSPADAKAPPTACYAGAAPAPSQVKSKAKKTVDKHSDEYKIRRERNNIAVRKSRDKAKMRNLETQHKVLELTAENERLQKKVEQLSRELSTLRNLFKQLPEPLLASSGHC
Chain of Aryl hydrocarbon receptor (Homo sapiens) (P35869 whole entry, looked up): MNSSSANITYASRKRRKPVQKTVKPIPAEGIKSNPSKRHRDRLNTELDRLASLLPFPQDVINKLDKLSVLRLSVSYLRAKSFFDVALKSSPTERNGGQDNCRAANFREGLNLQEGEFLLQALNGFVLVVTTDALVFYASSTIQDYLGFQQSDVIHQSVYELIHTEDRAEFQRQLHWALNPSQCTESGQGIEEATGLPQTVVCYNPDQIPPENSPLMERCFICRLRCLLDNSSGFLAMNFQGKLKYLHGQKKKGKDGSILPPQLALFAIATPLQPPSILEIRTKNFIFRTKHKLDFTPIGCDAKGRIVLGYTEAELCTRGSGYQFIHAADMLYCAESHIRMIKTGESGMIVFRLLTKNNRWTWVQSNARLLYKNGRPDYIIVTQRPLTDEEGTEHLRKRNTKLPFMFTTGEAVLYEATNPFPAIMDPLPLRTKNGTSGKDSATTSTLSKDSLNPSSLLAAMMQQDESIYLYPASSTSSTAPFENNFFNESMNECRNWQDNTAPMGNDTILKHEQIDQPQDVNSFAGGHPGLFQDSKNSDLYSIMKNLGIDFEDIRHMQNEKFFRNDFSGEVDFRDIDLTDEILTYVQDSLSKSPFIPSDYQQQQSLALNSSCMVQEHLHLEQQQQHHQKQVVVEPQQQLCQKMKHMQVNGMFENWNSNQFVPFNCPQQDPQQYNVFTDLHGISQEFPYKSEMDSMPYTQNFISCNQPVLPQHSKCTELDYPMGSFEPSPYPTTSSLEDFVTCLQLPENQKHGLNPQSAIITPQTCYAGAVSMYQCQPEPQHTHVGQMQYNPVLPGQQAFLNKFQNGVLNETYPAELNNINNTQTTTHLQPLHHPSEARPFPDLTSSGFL

Regarding `CCC(CO)CO`, the result in experiment [1], in experiment [2], in experiment [3], in [4], in [5] and in experiment [6] was inactive. Moreover, the molecule was called inactive in experiment [7], in experiment [8] and in experiment [9].

With `CCOCC(=O)O`, the call in experiment [1], in [2], in [3], in experiment [4], in experiment [10] and in [6] was inactive. In addition, the call in experiment [7], in experiment [8] and in [9] was inactive.

Turning to `C=C(C)c1cccc(C(C)(C)N=C=O)c1`, the outcome in [1], in experiment [2], in experiment [3], in experiment [4], in experiment [6] and in [8] was inactive. For the same molecule, the AC50 in experiment [10] is 100 µM (active).

As to `COCc1c(C(C)C)nc(C(C)C)c(/C=C/[C@@H](O)C[C@@H](O)CC(=O)O)c1-c1ccc(F)cc1`, the result in experiment [1], in [2], in experiment [3], in experiment [4], in experiment [10] and in [6] was inactive. The result in experiment [7], in experiment [8] and in [9] was inactive.

Consider `O=C(O)CCCC[C@@H]1SC[C@@H]2NC(=O)N[C@@H]21`, for which the molecule was classed as inactive in experiment [1], in experiment [2], in [3], in experiment [4], in experiment [10] and in experiment [6]. The outcome in experiment [7], in [8] and in experiment [9] was inactive.

Turning to `CCN(CC#N)c1cccc(C)c1`, the molecule was classed as inactive in [1], in experiment [2], in experiment [3], in [4], in experiment [5] and in experiment [6]. Further, the molecule was classed as inactive in [7], in [8] and in experiment [9].

`CCCCCCCC/C=C\CCCCCCCC(=O)O`: the call in experiment [1], in [2], in experiment [3], in experiment [10], in experiment [6] and in [7] was inactive. In addition, the molecule was classed as inactive in [9]. Further, the results for the half-maximal activity concentration (AC50) in experiment [4] and in experiment [8] were 48.7 µM (active) and 85.9 µM (active), respectively.

`Cc1cccc(N)n1`: the molecule was classed as inactive in [1], in experiment [2], in experiment [3], in [4], in experiment [10] and in [6]. Besides, the call in experiment [7], in [8] and in experiment [9] was inactive.

Regarding `CC(=O)C=CC1C(C)=CCC(C)C1(C)C` (stereo unspecified), the molecule was classed as inactive in experiment [1], in [2], in experiment [3], in experiment [4], in [5] and in experiment [6]. Besides, the call in experiment [7], in experiment [8] and in experiment [9] was inactive.

On to `COC(=O)c1ccc2cc(C(=O)OC)ccc2c1`, for which the molecule was called inactive in experiment [1], in experiment [2], in [3], in experiment [4], in experiment [10] and in experiment [6]. The call in [8] and in [9] was inactive.

For the molecule `O=C(O)CCCCCCCCCC(=O)O`, the outcome in experiment [1], in experiment [2], in experiment [3], in [4], in [5] and in experiment [6] was inactive. Moreover, the molecule was called inactive in [7] and in experiment [8].

As to `C=CC(=O)OCCOC(=O)C=C`, the molecule was classed as inactive in experiment [1], in experiment [2], in [10], in experiment [7], in experiment [8] and in experiment [9]. For the same molecule, the half-maximal activity concentration (AC50) in experiment [3] was 27.2 µM (active); in experiment [4], 27.4 µM (active); in [6] it was 27.2 µM (active).

`C=CC(=O)OCCC(=O)O`: the molecule was classed as inactive in [1], in experiment [2], in [3], in [4], in [10] and in experiment [6]. The molecule was classed as inactive in experiment [7], in experiment [8] and in [9].

Regarding `CCC(Cc1ccccc1)(C(=O)c1ccc(N2CCOCC2)cc1)N(C)C` (stereo unspecified), the outcome in experiment [1], in experiment [2], in [3], in experiment [4], in [10] and in experiment [6] was inactive. Moreover, the result in experiment [7] and in experiment [9] was inactive. The AC50 in experiment [8] is 73.1 µM (active).

Take `CCCCCCCCCCCCCCCC[N+](C)(C)CC`: the call in [1], in experiment [2], in [10], in [7] and in experiment [8] was inactive. Moreover, the concentration at half-maximal activity (AC50) in experiment [3] is 8.84 µM (active); in experiment [4] it was 9.13 µM (active); in experiment [6] it was 12.6 µM (active); in [9] it was 5.48 µM (active).

Take `CC(C)CCCC(C)CC=O` (stereo unspecified): the molecule was classed as inactive in [1], in experiment [2], in experiment [3], in experiment [10], in experiment [5] and in experiment [7]. The result in [8] and in experiment [9] was inactive.

`C=C(C)C(=O)OCCOc1ccccc1`: the result in experiment [1], in [2], in experiment [3], in experiment [10], in [5] and in [6] was inactive. Also, the result in experiment [7], in experiment [8] and in experiment [9] was inactive.

With `O=C(O)c1cc(Cl)cc([N+](=O)[O-])c1Cl`, the result in [1], in [2], in experiment [3], in experiment [10], in experiment [5] and in experiment [6] was inactive. In addition, the molecule was called inactive in experiment [8] and in [9].
